Values without a mark were called inactive. Results filed as inconclusive are left out. A call without a number means that no potency is given here. The source made the active and inactive calls. Unless noted, the call rests on the fitted dose curve.
What was measured:
[1] = target: Estrogen receptor beta (Homo sapiens) (UniProt Q92731); test: qHTS assay to identify small molecule agonists of the estrogen receptor beta (ER-beta) signaling pathway (AID 1259377; active means well fitted activation curve with a large enough effect in the signal ratio in the repeat runs, not every such curve was filed as active; the % refers to the signal ratio)
Method in brief: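 Ratiometric beta-lactamase FRET read-out came after 2 h substrate loading at room temperature. It followed 16 h compound treatment at 37C of GripTite HEK293T cells carrying a UAS-bla reporter, plated in 2% charcoal-stripped FBS medium.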

[2] = target: Estrogen receptor beta (Homo sapiens) (UniProt Q92731); test: qHTS assay to identify small molecule antagonists of the estrogen receptor beta (ER-beta) signaling pathway (AID 1259378; active means well fitted inhibition curve with a large enough effect in the signal ratio in the repeat runs, not every such curve was filed as active; the % refers to the signal ratio)
Method in brief: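 Antagonist mode: compounds added to beta-lactamase reporter HEK293T ER-beta-UAS cells stimulated with E2 (1nM final), 16 hr at 37C. LiveBLAzer B/G FRET substrate, 2 hours room temperature, fluorescence read-out.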

[3] = qHTS assay to identify small molecule agonists of the androgen receptor (AR) signaling pathway in the presence of an antagonist - cell viability counter screen (AID 1259379; active means well fitted curve in the direction sought with a large enough effect in the repeat runs; an effect the other way counts as inactive or inconclusive;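 further: MDA-kb2 human breast cancer cells carrying an MMTV luciferase reporter; series mostly up to about 92 µM; nearly all actives have a fitted effect of over 25% in size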)
Method in brief: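 Viability counter screen: CellTiter-Fluor fluorescence, measured in the same wells as the luciferase read-out. MDA-kb2 cells, 3,000/well, with nilutamide at 3.0uM final and compounds at 15 concentrations, 16 hr at 37C, 0% CO2.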

[4] = qHTS assay to identify small molecule agonists of the estrogen receptor beta (ER-beta) signaling pathway - cell viability counter screen (AID 1259380; active means well fitted curve in the direction sought with a large enough effect in the repeat runs; an effect the other way counts as inactive or inconclusive; further: nearly all actives have a fitted effect of over 30% in size)
Method in brief: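 Luminescence read-out (CellTiter-Glo, 30 min, room temp) taken in the same wells as the beta-lactamase reporter assay; ER-beta-UAS-bla HEK293T cells exposed to DMSO-dissolved compounds for 16 hr at 37C in 2% charcoal-stripped FBS medium.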

[5] = target: Androgen receptor (Homo sapiens) (UniProt P10275); test: qHTS assay to identify small molecule agonists of the androgen receptor (AR) signaling pathway in the presence of an antagonist (AID 1259381); further: nearly all actives have a fitted effect of over 15% in size; further: potency means the concentration at half of the fitted maximal effect
Method in brief: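 Luciferase read-out (ONE-Glo, 30min room temperature) in MDA-kb2 MMTV-reporter cells; agonist mode run in presence of AR antagonist nilutamide, 3.0uM final. Compounds tested as 15-point series, 16hr exposure at 37C, 0% CO2.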

[6] = qHTS assay to identify small molecule antagonists of the estrogen receptor beta (ER-beta) signaling pathway - cell viability counter screen (AID 1259382; active means well fitted curve in the direction sought with a large enough effect in the repeat runs; an effect the other way counts as inactive or inconclusive;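 further: HEK293T cells carrying ER-beta-UAS-bla reporter stimulated with estradiol; series mostly up to about 92 µM; nearly all actives have a fitted effect of over 55% in size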)
Method in brief: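 Luminescent ATP read-out (CellTiter-Glo, 30 min, RT) taken in the same wells as the bla reporter assay. HEK293T ER-beta-UAS-bla cells in 2% charcoal-stripped FBS were exposed to compounds with 1nM E2 for 16 hr at 37C.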

[7] = target: Estrogen receptor (Homo sapiens) (UniProt P03372); test: qHTS assay to identify small molecule agonists of the estrogen receptor alpha (ER-alpha) signaling pathway in the presence of an antagonist (AID 1259383); further: top concentration of the series differs between compounds; nearly all actives have a fitted effect of over 15% in size
Method in brief: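 Luciferase luminescence (ONE-Glo, 30min at room temperature) measured in VM7Luc4E2 cells after 22hr compound exposure at 15 concentrations, with 10.0nM ICI-182,780 final present; cells express endogenous ER-alpha and carry four EREs upstream of luciferase.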

[8] = qHTS assay to identify small molecule antagonists of the sonic hedgehog signaling (Shh) pathway (AID 1259369); further: nearly all actives have a fitted effect of over 45% in size
Method in brief: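 Luminescence readout: firefly Luc under Gli1 response element in 3T3Gli1-Luc cells (NIH/3T3 clone). Antagonist mode, stimulation by conditioned medium; compound exposure 24hr at 37 C, 5% CO2.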

[9] = qHTS assay to identify small molecule agonists or antagonists of the thyroid stimulating hormone receptor (TSHR) signaling pathway - wild type cell line counter screen (AID 1259384)
Method in brief: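 Counter screen in untransfected Hek293: compounds (15-point titration, triplicate) plus phosphodiesterase inhibitor Ro20-1724 added after 18 h plating; 30 min RT. Intracellular cAMP via competitive d2/cryptate immunoassay, 1 h incubation.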

[10] = target: Thyrotropin receptor (Homo sapiens) (UniProt P16473); test: qHTS assay to identify small molecule antagonists of the thyroid stimulating hormone receptor (TSHR) signaling pathway (AID 1259385); further: nearly all actives have a fitted effect of over 20% in size
Method in brief: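 Antagonist mode: compound-treated TSHR-expressing HEK293 cells were stimulated with 1.5 ng/mL TSH (final) in presence of Ro20-1724 for 30 min at RT. HTRF cAMP detection after 1 h; each compound tested at 15 concentrations, triplicate.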

Chain of Estrogen receptor (Homo sapiens) (P03372 whole entry, looked up): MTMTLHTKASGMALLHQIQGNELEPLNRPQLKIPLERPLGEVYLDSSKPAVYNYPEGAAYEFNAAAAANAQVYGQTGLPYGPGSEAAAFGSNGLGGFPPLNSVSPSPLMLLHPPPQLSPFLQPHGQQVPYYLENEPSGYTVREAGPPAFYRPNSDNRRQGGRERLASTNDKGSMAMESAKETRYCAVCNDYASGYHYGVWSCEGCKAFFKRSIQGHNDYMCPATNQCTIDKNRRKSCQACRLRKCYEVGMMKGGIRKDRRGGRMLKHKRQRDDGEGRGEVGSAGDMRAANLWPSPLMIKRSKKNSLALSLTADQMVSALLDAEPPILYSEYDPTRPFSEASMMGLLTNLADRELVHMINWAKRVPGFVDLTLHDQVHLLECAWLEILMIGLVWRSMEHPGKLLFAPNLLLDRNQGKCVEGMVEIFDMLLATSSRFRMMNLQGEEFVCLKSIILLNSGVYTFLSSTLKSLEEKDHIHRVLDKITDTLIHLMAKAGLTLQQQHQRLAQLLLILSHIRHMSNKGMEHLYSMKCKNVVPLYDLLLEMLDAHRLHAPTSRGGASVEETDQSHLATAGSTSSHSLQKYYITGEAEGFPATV
Chain of Androgen receptor (Homo sapiens) (P10275 whole entry, looked up): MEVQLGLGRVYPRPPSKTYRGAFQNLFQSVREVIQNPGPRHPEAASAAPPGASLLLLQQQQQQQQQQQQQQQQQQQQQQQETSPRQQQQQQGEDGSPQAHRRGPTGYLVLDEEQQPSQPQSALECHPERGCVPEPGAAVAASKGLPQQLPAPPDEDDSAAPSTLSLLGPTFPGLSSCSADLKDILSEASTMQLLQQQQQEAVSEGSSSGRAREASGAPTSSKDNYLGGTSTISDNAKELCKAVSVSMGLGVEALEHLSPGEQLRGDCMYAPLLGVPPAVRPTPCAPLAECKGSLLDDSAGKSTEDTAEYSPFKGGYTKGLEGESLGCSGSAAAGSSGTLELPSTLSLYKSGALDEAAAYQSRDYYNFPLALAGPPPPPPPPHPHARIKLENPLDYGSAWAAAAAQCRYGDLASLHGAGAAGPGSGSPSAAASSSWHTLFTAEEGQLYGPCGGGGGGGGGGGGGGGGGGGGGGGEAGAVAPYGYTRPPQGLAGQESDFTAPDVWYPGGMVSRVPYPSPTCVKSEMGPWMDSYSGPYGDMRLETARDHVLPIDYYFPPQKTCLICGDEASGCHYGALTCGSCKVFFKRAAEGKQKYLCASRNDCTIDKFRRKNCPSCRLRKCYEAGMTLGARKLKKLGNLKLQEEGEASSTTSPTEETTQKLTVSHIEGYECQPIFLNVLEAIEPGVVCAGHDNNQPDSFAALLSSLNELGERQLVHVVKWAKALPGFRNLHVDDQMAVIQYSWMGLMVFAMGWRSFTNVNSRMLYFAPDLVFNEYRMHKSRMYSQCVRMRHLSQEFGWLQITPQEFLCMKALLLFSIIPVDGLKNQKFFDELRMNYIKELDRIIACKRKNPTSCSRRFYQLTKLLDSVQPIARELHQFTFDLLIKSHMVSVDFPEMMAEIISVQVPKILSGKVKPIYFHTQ
Chain of Estrogen receptor beta (Homo sapiens) (Q92731 whole entry, looked up): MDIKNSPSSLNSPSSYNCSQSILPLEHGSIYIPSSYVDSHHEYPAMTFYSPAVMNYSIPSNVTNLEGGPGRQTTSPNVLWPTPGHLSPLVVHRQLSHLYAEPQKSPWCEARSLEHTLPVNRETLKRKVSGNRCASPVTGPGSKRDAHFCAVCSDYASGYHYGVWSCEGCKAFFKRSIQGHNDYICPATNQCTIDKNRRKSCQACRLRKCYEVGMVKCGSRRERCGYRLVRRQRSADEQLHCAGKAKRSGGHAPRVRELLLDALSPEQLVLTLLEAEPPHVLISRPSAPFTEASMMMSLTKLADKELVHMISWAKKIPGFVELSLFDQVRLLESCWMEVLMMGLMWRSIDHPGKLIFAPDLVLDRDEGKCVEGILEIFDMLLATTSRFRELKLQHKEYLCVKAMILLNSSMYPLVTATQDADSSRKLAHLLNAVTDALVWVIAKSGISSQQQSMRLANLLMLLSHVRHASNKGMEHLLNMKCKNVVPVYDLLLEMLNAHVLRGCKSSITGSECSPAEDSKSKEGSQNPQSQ
Chain of Thyrotropin receptor (Homo sapiens) (P16473 whole entry, looked up): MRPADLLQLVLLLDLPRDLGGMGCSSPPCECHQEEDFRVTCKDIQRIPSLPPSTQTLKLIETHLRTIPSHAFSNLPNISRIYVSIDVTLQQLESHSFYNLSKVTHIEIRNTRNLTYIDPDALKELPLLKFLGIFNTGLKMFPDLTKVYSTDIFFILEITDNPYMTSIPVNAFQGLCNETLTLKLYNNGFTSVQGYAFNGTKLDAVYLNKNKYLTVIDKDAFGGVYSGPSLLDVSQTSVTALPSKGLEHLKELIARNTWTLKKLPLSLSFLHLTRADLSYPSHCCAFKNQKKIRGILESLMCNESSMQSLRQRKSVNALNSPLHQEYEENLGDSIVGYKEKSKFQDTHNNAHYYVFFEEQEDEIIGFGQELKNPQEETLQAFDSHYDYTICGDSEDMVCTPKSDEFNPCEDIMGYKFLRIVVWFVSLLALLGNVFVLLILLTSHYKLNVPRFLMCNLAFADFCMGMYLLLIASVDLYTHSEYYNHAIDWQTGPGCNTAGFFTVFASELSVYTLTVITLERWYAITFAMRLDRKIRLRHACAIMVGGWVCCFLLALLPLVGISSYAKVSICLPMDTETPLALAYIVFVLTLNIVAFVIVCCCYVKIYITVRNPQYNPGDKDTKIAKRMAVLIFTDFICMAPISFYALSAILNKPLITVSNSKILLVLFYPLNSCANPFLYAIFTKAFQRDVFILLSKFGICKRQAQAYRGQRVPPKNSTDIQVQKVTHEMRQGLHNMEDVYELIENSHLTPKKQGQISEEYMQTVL

CC(=O)O[C@@]12CO[C@@H]1C[C@H](O)[C@@]1(C)C(=O)[C@H](O)C3=C(C)[C@@H](OC(=O)[C@H](O)[C@@H](NC(=O)OC(C)(C)C)c4ccccc4)C[C@@](O)([C@@H](OC(=O)c4ccccc4)[C@H]21)C3(C)C
Potency [1]: inactive
Potency [2]: inactive
Potency [3]: inactive
Potency [4]: inactive
Potency [5]: inactive
outcome [6]: inactive
outcome [7]: inactive

CCCC(=O)O[C@]1(C(=O)CC)CC[C@H]2[C@@H]3CCC4=CC(=O)CC[C@]4(C)[C@H]3[C@@H](O)C[C@@]21C
Potency [1]: inactive
Potency [3]: inactive
Potency [5]: 13.3 nM (active)
outcome [6]: inactive
outcome [7]: inactive

CNCC(O)c1ccc(O)c(O)c1 (centres undefined)
Potency [8]: inactive
outcome [6]: inactive
outcome [7]: inactive

C[N+]12CCC(CC1)C(OC(=O)C(O)(c1ccccc1)c1ccccc1)C2 (centres undefined)
Potency [8]: inactive
Potency [4]: inactive
outcome [6]: inactive
outcome [9]: inactive

C[N+](C)(C)CCCCCCCCCC[N+](C)(C)C
Potency [8]: inactive
outcome [6]: inactive
outcome [7]: inactive
outcome [9]: inactive
outcome [10]: inactive

COCCOCC(OC)OC
Potency [1]: inactive
Potency [2]: inactive
Potency [3]: inactive
outcome [6]: inactive
outcome [7]: inactive
outcome [9]: inactive
outcome [10]: inactive

CCCc1nn(C)c2c(=O)[nH]c(-c3cc(S(=O)(=O)N4CCN(C)CC4)ccc3OCC)nc12
Potency [3]: inactive
outcome [6]: inactive
outcome [9]: inactive

O=[N+]([O-])c1ccc(/C=N\O)o1
Potency [1]: inactive
Potency [2]: inactive
Potency [3]: inactive
Potency [4]: inactive
outcome [6]: inactive
outcome [7]: inactive
outcome [9]: inactive
outcome [10]: inactive

CCCCOC(=O)CCC(C)=O
Potency [3]: inactive
Potency [4]: inactive
outcome [6]: inactive
outcome [7]: inactive
outcome [9]: inactive
outcome [10]: inactive

CC(C)(C)C(=O)Oc1ccc(S(=O)(=O)Nc2ccccc2C(=O)NCC(=O)O)cc1
Potency [8]: inactive
Potency [4]: inactive
outcome [6]: inactive
outcome [7]: inactive
outcome [9]: inactive
outcome [10]: inactive

CC(=O)c1ccccc1[N+](=O)[O-]
Potency [1]: inactive
Potency [2]: inactive
Potency [3]: inactive
Potency [4]: inactive
outcome [6]: inactive
outcome [7]: inactive
outcome [9]: inactive
outcome [10]: inactive

O=C(O)c1cc(C(=O)O)cc(C(=O)O)c1
Potency [3]: inactive
Potency [4]: inactive
outcome [6]: inactive
outcome [7]: inactive
outcome [9]: inactive

COc1ccccc1OCC1CNC(=O)O1 (centres undefined)
Potency [8]: inactive
Potency [4]: inactive
outcome [6]: inactive
outcome [9]: inactive
outcome [10]: inactive

CCOC(=O)c1cnc2c(cnn2CC)c1NN=C(C)C
Potency [1]: inactive
Potency [3]: inactive
Potency [4]: inactive
outcome [6]: inactive
outcome [7]: inactive

Nc1c2c(nc3c1CCC3)CCCC2
Potency [3]: inactive
Potency [4]: inactive
Potency [5]: inactive
outcome [6]: inactive
outcome [7]: inactive
outcome [9]: inactive
outcome [10]: inactive

Cc1ncc(COP(=O)(O)O)c(C=O)c1O
Potency [8]: inactive
outcome [6]: inactive
outcome [7]: inactive
outcome [9]: inactive

c1coc(CNc2ncnc3nc[nH]c23)c1
Potency [3]: inactive
Potency [4]: inactive
outcome [6]: inactive
outcome [7]: inactive
outcome [9]: inactive
outcome [10]: inactive

CC(C)=CCC/C(C)=C/C#N
Potency [3]: inactive
outcome [6]: inactive
outcome [7]: inactive
outcome [9]: inactive
outcome [10]: inactive

CC1=NS(=O)(=O)c2cc(Cl)ccc2N1
Potency [8]: inactive
Potency [4]: inactive
outcome [6]: inactive
outcome [7]: inactive
outcome [9]: inactive
outcome [10]: inactive

C1CCC2=NCCCN2CC1
Potency [1]: inactive
Potency [2]: inactive
Potency [3]: inactive
Potency [4]: inactive
outcome [6]: inactive
outcome [9]: inactive
outcome [10]: inactive

COC(=O)Nc1ccc(Cl)c(Cl)c1
Potency [1]: inactive
Potency [2]: inactive
Potency [3]: inactive
Potency [4]: inactive
Potency [5]: inactive
outcome [6]: inactive
outcome [9]: inactive
outcome [10]: inactive

COc1ccc2cc1Oc1cc3c(cc1OC)CC[N+](C)(C)[C@H]3Cc1ccc(cc1)Oc1c(OC)c(OC)cc3c1[C@@H](C2)[N+](C)(C)CC3
Potency [8]: inactive
Potency [4]: inactive
outcome [6]: inactive
outcome [7]: inactive
outcome [9]: inactive
outcome [10]: inactive

Nc1ccn([C@@H]2O[C@H](CO)[C@@H](O)[C@@H]2O)c(=O)n1
Potency [3]: inactive
outcome [6]: inactive
outcome [7]: inactive

Cc1ccnc(NS(=O)(=O)c2ccc(N)cc2)n1
Potency [8]: inactive
Potency [4]: inactive
outcome [6]: inactive
outcome [7]: inactive
outcome [9]: inactive
outcome [10]: inactive

CCCn1cc[n+](C)c1C
Potency [4]: inactive
outcome [6]: inactive

CCOC(=O)C1=NOC(c2ccccc2)(c2ccccc2)C1
Potency [1]: inactive
Potency [2]: inactive
Potency [3]: inactive
Potency [4]: inactive
outcome [6]: inactive
outcome [7]: inactive
outcome [9]: inactive
outcome [10]: inactive

COc1ccnc(CS(=O)c2nc3cc(OC(F)F)ccc3[nH]2)c1OC (centres undefined)
Potency [3]: inactive
outcome [6]: inactive
outcome [7]: inactive
outcome [9]: inactive
outcome [10]: inactive

COc1c(N2CCNC(C)C2)c(F)cc2c(=O)c(C(=O)O)cn(C3CC3)c12 (centres undefined)
Potency [1]: inactive
Potency [2]: inactive
Potency [3]: inactive
Potency [4]: inactive
outcome [6]: inactive

CCN(CC#N)c1cccc(C)c1
Potency [3]: inactive
Potency [4]: inactive
outcome [6]: inactive
outcome [7]: inactive
